Our source for the binding signal values is PMC12820563, “FoxP3 forms a head-to-head dimer in vivo and stabilizes its multimerization on adjacent microsatellites”.

In all, about 16,000 sequences were measured (“rpm ratio (pull-down/input)”: median about 0.94, highest 2% from about 1.7 on). This is one part of a sample in which the highest values are shown more often than they occur.

In this experiment the target is T1, MBP-FoxP1dN (Mus musculus, UniProt P58462 326-579).
T1 sequence: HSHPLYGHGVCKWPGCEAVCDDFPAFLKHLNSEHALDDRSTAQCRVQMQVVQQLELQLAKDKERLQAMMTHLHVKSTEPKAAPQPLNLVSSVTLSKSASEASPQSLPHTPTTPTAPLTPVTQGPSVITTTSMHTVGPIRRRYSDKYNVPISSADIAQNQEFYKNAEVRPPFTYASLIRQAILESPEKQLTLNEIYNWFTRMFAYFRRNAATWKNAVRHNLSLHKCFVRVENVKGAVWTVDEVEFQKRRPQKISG
Put plainly: PD-seq (MBP pull-down with sequencing); 20 mM Tris-HCl pH 7.5, 100 mM NaCl, 1.5 mM MgCl2, 0.4 uM protein, 0.1 uM dsDNA library, 30 min, room temperature, amylose pull-down; high values mean tight binding. As to conditions: protein: recombinant; tags: His6-MBP; chain copies: 2; dsDNA, one strand shown. Summed up: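 Binding is reads-per-million enrichment of pull-down over input, with replicates pooled. It comes from 30 min room-temperature incubation in Tris pH 7.5 buffer with NaCl and MgCl2 of 0.4 µM His6-MBP-tagged, N-terminally truncated mouse FoxP3 or FoxP1 fragment from E. coli with 0.1 µM Klenow-filled degenerate double-stranded DNA library, followed by amylose resin capture, three washes and Illumina sequencing of the released DNA.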
As to “GATGATTGTTCTCCCAGCTGATGAATTTGGGTAATCGAGTAAACAAATTTTCCTAATCTTTCTGTTCAAGCGCCATCTAC”, the binding signal was 1.27 RPM ratio (pull-down/input). Then “GATGATTGTTCTCCCAGCTGATGAATTGCGATTTTCGAGTAAACAAATTTTCCTAATCTTTCTGTTCAAGCGCCATCTAC”, with 1.25 RPM ratio (pull-down/input); and “GATGATTGTTCTCCCAGCTGATGAATTTCACCCATCGAGTAAACAAATTTTCCTAATCTTTCTGTTCAAGCGCCATCTAC”, with 0.921 RPM ratio (pull-down/input). For “GATGATTGTTCTCCCAGCTGATGAATTCACCGGTTCGAGTAAACAAATTTTCCTAATCTTTCTGTTCAAGCGCCATCTAC” the value was 0.877 RPM ratio (pull-down/input); for “GATGATTGTTCTCCCAGCTGATGAATTTTGATGGTCGAGTAAACAAATTTTCCTAATCTTTCTGTTCAAGCGCCATCTAC”, 1.04 RPM ratio (pull-down/input); for “GATGATTGTTCTCCCAGCTGATGAATTCCTTAGATCGAGTAAACAAATTTTCCTAATCTTTCTGTTCAAGCGCCATCTAC”, 0.924 RPM ratio (pull-down/input).

With “GATGATTGTTCTCCCAGCTGATGAATTCGGGATTTCGAGTAAACAAATTTTCCTAATCTTTCTGTTCAAGCGCCATCTAC”, the binding signal is 0.851 RPM ratio (pull-down/input). For “GATGATTGTTCTCCCAGCTGATGAATTCTCTTCATCGAGTAAACAAATTTTCCTAATCTTTCTGTTCAAGCGCCATCTAC” the value was 0.886 RPM ratio (pull-down/input); for “GATGATTGTTCTCCCAGCTGATGAATTACTTCGATCGAGTAAACAAATTTTCCTAATCTTTCTGTTCAAGCGCCATCTAC”, 1.01 RPM ratio (pull-down/input). For “GATGATTGTTCTCCCAGCTGATGAATTTGTTTAGTCGAGTAAACAAATTTTCCTAATCTTTCTGTTCAAGCGCCATCTAC” the value was 2.24 RPM ratio (pull-down/input); for “GATGATTGTTCTCCCAGCTGATGAATTCTAAAAATCGAGTAAACAAATTTTCCTAATCTTTCTGTTCAAGCGCCATCTAC”, 0.995 RPM ratio (pull-down/input). For “GATGATTGTTCTCCCAGCTGATGAATTTTACGGATCGAGTAAACAAATTTTCCTAATCTTTCTGTTCAAGCGCCATCTAC” the value was 0.879 RPM ratio (pull-down/input); for “GATGATTGTTCTCCCAGCTGATGAATTGGGGCGGTCGAGTAAACAAATTTTCCTAATCTTTCTGTTCAAGCGCCATCTAC”, 0.782 RPM ratio (pull-down/input); for “GATGATTGTTCTCCCAGCTGATGAATTTTCAACATCGAGTAAACAAATTTTCCTAATCTTTCTGTTCAAGCGCCATCTAC”, 1.14 RPM ratio (pull-down/input).

“GATGATTGTTCTCCCAGCTGATGAATTCACGGGTTCGAGTAAACAAATTTTCCTAATCTTTCTGTTCAAGCGCCATCTAC”: the binding signal is 0.766 RPM ratio (pull-down/input). Then “GATGATTGTTCTCCCAGCTGATGAATTGGGTCCTTCGAGTAAACAAATTTTCCTAATCTTTCTGTTCAAGCGCCATCTAC”, with 0.85 RPM ratio (pull-down/input); and “GATGATTGTTCTCCCAGCTGATGAATTTATGACCTCGAGTAAACAAATTTTCCTAATCTTTCTGTTCAAGCGCCATCTAC”, with 0.986 RPM ratio (pull-down/input); and “GATGATTGTTCTCCCAGCTGATGAATTTGTACTATCGAGTAAACAAATTTTCCTAATCTTTCTGTTCAAGCGCCATCTAC”, with 1.22 RPM ratio (pull-down/input). For “GATGATTGTTCTCCCAGCTGATGAATTGTTTGTGTCGAGTAAACAAATTTTCCTAATCTTTCTGTTCAAGCGCCATCTAC” the value was 2.77 RPM ratio (pull-down/input); for “GATGATTGTTCTCCCAGCTGATGAATTTCTTATCTCGAGTAAACAAATTTTCCTAATCTTTCTGTTCAAGCGCCATCTAC”, 0.829 RPM ratio (pull-down/input); for “GATGATTGTTCTCCCAGCTGATGAATTCTTATTGTCGAGTAAACAAATTTTCCTAATCTTTCTGTTCAAGCGCCATCTAC”, 2.49 RPM ratio (pull-down/input). For “GATGATTGTTCTCCCAGCTGATGAATTTGTTTTCTCGAGTAAACAAATTTTCCTAATCTTTCTGTTCAAGCGCCATCTAC” the value was 2.32 RPM ratio (pull-down/input); for “GATGATTGTTCTCCCAGCTGATGAATTGATAGCTTCGAGTAAACAAATTTTCCTAATCTTTCTGTTCAAGCGCCATCTAC”, 0.923 RPM ratio (pull-down/input); for “GATGATTGTTCTCCCAGCTGATGAATTCCCTCCATCGAGTAAACAAATTTTCCTAATCTTTCTGTTCAAGCGCCATCTAC”, 0.855 RPM ratio (pull-down/input).

As for “GATGATTGTTCTCCCAGCTGATGAATTATTAGTATCGAGTAAACAAATTTTCCTAATCTTTCTGTTCAAGCGCCATCTAC”, the binding signal was 1.46 RPM ratio (pull-down/input).

Turning to “GATGATTGTTCTCCCAGCTGATGAATTTGTATATTCGAGTAAACAAATTTTCCTAATCTTTCTGTTCAAGCGCCATCTAC”, the binding signal is 1.71 RPM ratio (pull-down/input).

Turning to “GATGATTGTTCTCCCAGCTGATGAATTACCGTGGTCGAGTAAACAAATTTTCCTAATCTTTCTGTTCAAGCGCCATCTAC”, the binding signal was 0.89 RPM ratio (pull-down/input).

With “GATGATTGTTCTCCCAGCTGATGAATTAATGTTGTCGAGTAAACAAATTTTCCTAATCTTTCTGTTCAAGCGCCATCTAC”, the binding signal is 2.64 RPM ratio (pull-down/input). For “GATGATTGTTCTCCCAGCTGATGAATTAATAATATCGAGTAAACAAATTTTCCTAATCTTTCTGTTCAAGCGCCATCTAC” the value was 1.51 RPM ratio (pull-down/input); for “GATGATTGTTCTCCCAGCTGATGAATTGTGTTTGTCGAGTAAACAAATTTTCCTAATCTTTCTGTTCAAGCGCCATCTAC”, 2.8 RPM ratio (pull-down/input); for “GATGATTGTTCTCCCAGCTGATGAATTATACAGTTCGAGTAAACAAATTTTCCTAATCTTTCTGTTCAAGCGCCATCTAC”, 1.18 RPM ratio (pull-down/input). Then “GATGATTGTTCTCCCAGCTGATGAATTTTATTGATCGAGTAAACAAATTTTCCTAATCTTTCTGTTCAAGCGCCATCTAC”, with 2.45 RPM ratio (pull-down/input); and “GATGATTGTTCTCCCAGCTGATGAATTAAGCGCATCGAGTAAACAAATTTTCCTAATCTTTCTGTTCAAGCGCCATCTAC”, with 1.27 RPM ratio (pull-down/input); and “GATGATTGTTCTCCCAGCTGATGAATTCTGTACTTCGAGTAAACAAATTTTCCTAATCTTTCTGTTCAAGCGCCATCTAC”, with 0.932 RPM ratio (pull-down/input).

Take “GATGATTGTTCTCCCAGCTGATGAATTATTCTTTTCGAGTAAACAAATTTTCCTAATCTTTCTGTTCAAGCGCCATCTAC”: the binding signal was 1.17 RPM ratio (pull-down/input). For “GATGATTGTTCTCCCAGCTGATGAATTACCGCGATCGAGTAAACAAATTTTCCTAATCTTTCTGTTCAAGCGCCATCTAC” the value was 0.929 RPM ratio (pull-down/input).

Take “GATGATTGTTCTCCCAGCTGATGAATTGTTACCTTCGAGTAAACAAATTTTCCTAATCTTTCTGTTCAAGCGCCATCTAC”: the binding signal is 1.25 RPM ratio (pull-down/input). On to “GATGATTGTTCTCCCAGCTGATGAATTATATATTTCGAGTAAACAAATTTTCCTAATCTTTCTGTTCAAGCGCCATCTAC”, for which the binding signal was 1.06 RPM ratio (pull-down/input). Turning to “GATGATTGTTCTCCCAGCTGATGAATTAACATCATCGAGTAAACAAATTTTCCTAATCTTTCTGTTCAAGCGCCATCTAC”, the binding signal was 1.31 RPM ratio (pull-down/input). For “GATGATTGTTCTCCCAGCTGATGAATTACAGCAATCGAGTAAACAAATTTTCCTAATCTTTCTGTTCAAGCGCCATCTAC” the value was 1.28 RPM ratio (pull-down/input); for “GATGATTGTTCTCCCAGCTGATGAATTGAATATATCGAGTAAACAAATTTTCCTAATCTTTCTGTTCAAGCGCCATCTAC”, 1.04 RPM ratio (pull-down/input); for “GATGATTGTTCTCCCAGCTGATGAATTGCATTTATCGAGTAAACAAATTTTCCTAATCTTTCTGTTCAAGCGCCATCTAC”, 1.77 RPM ratio (pull-down/input). For “GATGATTGTTCTCCCAGCTGATGAATTGTTTTTCTCGAGTAAACAAATTTTCCTAATCTTTCTGTTCAAGCGCCATCTAC” the value was 2.22 RPM ratio (pull-down/input).
